# Screening data: PubChem, National Center for Advancing Translational Sciences (NCATS)
# Six1-Eya2 blk: inhibitors of human Six1/Eya2 interaction | Q15475+O00167 | AlphaScreen GST-Six1/His-Eya2 binding, biochemical; active compounds read low | activity change, % (no concentration beside the values) | 360,000 tested, 0.56% active | AID 651725; in the data active = activity change below about -65%; inconclusive = mostly about -30% to -63%
#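 AlphaScreen with GST-Six1 and His-Eya2 (5X mix: 250 nM and 500 nM), glutathione donor and nickel acceptor beads; buffer 50 mM Tris pH 8.0, 300 mM NaCl, 1 mM TCEP; 1 h at 37 C in the dark.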
# IL1B secr inh: inflammasome signaling inhibition, IL-1 beta readout; THP-1 LPS/ATP IL-1B secretion, AlphaLISA, 16 h; active compounds read low; activity change, % at 57.5 µM; 360,000 tested, 4.7% active; in the data active = activity change below about -50%; inconclusive = mostly about -30% to -49%
#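 THP-1 cells pretreated 1 hr with compounds (up to 57.5 uM final), then stimulated with LPS (250 ng/mL final) plus ATP (1.25 mM final); secreted IL-1B measured by AlphaLISA after 16 hr, decreased signal indicating inhibition.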
# DT40 TDP1 no CPT: qHTS for Inhibitors of human tyrosyl-DNA phosphodiesterase 1 (TDP1): qHTS in cells in absence of CPT | DT40 Tdp1-/- hTDP1 cells, no CPT, ATP luminescence, 48 h | Potency, µM (top dose mostly 46.2 µM), hits mostly inhibitors | 420,000 tested, 15% active | AID 686978, 2013; note: nearly all actives have a fitted effect of over 55% in size
#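 Growth of hTDP1-complemented DT40 Tdp1-knockout cells is measured by ATP luminescence after at least 48 hr compound exposure at 37 °C, with DMSO substituting for the 20 nM CPT used in the parallel screen.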
# DT40 TDP1 CPT: DT40-hTDP1 cell growth loss with CPT. AID 686979. Potency, µM (titrated, usually from 46.2 µM), usual class: inhibitors. 420,000 tested, 12% active. chicken DT40 Tdp1-/-;hTDP1 cells + 20 nM CPT, ATP luminescence, 48 h; note: nearly all actives have a fitted effect of over 55% in size
#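 Cell growth measured by CellTiter-Glo luminescence after a minimum 48 h, 37 C compound exposure with 20 nM CPT in Tdp1-knockout DT40 cells stably expressing hTDP1, seeded 400/well; qHTS titration format.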
# CtBP-E1A blk: CtBP/E1A binding inhibition | AlphaScreen GST-E1A/His-CtBP binding, 1536-well; active compounds read low | activity change, % (no concentration beside the values) | 340,000 tested, 0.49% active | AID 651724; in the data active = activity change below about -65%; inconclusive = mostly about -30% to -63%
#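 Steps: dispense buffer (Tris pH 8.0, NaCl 300 mM, TCEP 1 mM, BSA, Tween 20); add 5X protein mix (GST-E1A, His-CtBP, 125 nM each); pin 23 nL compound; 2 h at 37 °C, dark; add 5X beads (50 ug/mL); 1 h; read.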
# TDP1 block: inhibitors of human tyrosyl-DNA phosphodiesterase TDP1 | AID 485290 | 350,000 tested, 0.28% active | Q9NUW8 | Potency, µM (series often up to 130 µM), actives largely listed as inhibitors | recombinant TDP1, AlphaScreen DNA substrate cleavage; note: nearly all actives have a fitted effect of over 40% in size
# Target sequence (Q9NUW8 whole entry, looked up): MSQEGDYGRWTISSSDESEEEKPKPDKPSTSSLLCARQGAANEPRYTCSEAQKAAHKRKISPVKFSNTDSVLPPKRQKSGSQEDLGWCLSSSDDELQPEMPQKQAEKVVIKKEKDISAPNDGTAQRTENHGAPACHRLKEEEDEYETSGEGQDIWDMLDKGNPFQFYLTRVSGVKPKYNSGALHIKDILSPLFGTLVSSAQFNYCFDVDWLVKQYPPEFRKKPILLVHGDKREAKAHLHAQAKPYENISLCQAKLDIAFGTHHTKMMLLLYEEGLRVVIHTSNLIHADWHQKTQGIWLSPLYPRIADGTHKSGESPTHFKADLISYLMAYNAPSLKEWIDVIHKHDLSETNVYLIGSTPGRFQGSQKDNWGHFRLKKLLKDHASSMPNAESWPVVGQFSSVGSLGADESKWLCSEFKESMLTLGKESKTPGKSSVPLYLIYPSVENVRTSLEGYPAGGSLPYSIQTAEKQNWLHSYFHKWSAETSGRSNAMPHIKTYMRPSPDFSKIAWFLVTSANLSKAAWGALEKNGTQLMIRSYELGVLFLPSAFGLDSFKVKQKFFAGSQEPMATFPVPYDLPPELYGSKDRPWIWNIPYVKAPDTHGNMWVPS
#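 Here, a 5' biotin and 3' phosphotyrosine-FITC DNA oligonucleotide reports Tdp1 activity: intact substrate bridges AlphaScreen beads, while cleavage leaves a 3' phosphate and drops signal. All incubations at room temperature.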
# Numbers stand for hits; 0 = inactive; ? = inconclusive; - = no result shown; [ ] = remark or other dose. Only some compounds are listed: those with a hit (about 18% of all), similar ones and a draw of the others. Unless noted, calls come from the whole dose curve; as a rule, active = well fitted curve in the direction sought with a large enough effect; inconclusive = small, poorly fitted or top-dose-only effect, or another doubt; inactive = no such curve, though single readings can be large; an effect the other way counts as inactive or inconclusive.
SMILES,Six1-Eya2 blk,IL1B secr inh,DT40 TDP1 no CPT,DT40 TDP1 CPT,CtBP-E1A blk,TDP1 block
Clc1cccc(CNCCc2ccc3c(c2)OCO3)c1,0,-81,?,?,0,-
COc1ccc2c(c1O)-c1cc(O)cc3c1[C@@H](C2)N(C)CC3,-,-,0,0,-,0
COc1ccc2c(c1)-c1nc(NC(=O)c3ccc(Cl)cc3)sc1CC2,-,-,0,?,-,0
C[C@H]1COC(=O)[C@@H](Cc2ccc(F)cc2)CC/C=C/C[C@H](CC(=O)N(CCO)Cc2ccccc2)C(=O)N1,0,0,16µM,16µM,0,0
CC(CCC(=O)O)C1CCC2C3C(=O)C[C@@H]4CC(=O)CC[C@@]4(C)C3CC(=O)[C@]12C (some centres undefined),-,-,-,-,-,0
CCC(=O)O[C@H]1[C@@H](N2CCCCC2)C[C@H]2[C@@H]3CC[C@H]4C[C@H](OC(C)=O)[C@@H](N5CCCCC5)C[C@]4(C)[C@H]3CC[C@@]21C,-,-,6.7µM,7.5µM,-,-
CCN1C(=O)c2ccccc2Sc2ccc(NC(=O)Cc3ccc(OC)c(OC)c3)cc21,-,-,?,?,-,0
COc1ccc(C(=O)NCCn2cc(SC(C)c3ccccc3)c3ccccc32)cc1OC (centres undefined),-,-,12µM,16µM,-,0
C[S@@](=O)CCCCN=C=S,-,-,-,-,-,0
C=CCN1CCc2cccc3c2[C@H]1Cc1ccc(O)c(O)c1-3,0,0,18.4µM,16.4µM,0,-
CN(C)c1ccc([P+](=O)c2ccc(N(C)C)cc2)cc1,0,0,21µM,?,0,0
COc1ccc(C(=O)CC(c2ccc3c(c2)OCO3)c2c(O)c3ccccc3oc2=O)cc1OC (centres undefined),0,0,?,0,0,-
O=C(Cc1cc(=O)[nH]c(=O)[nH]1)N1CCN(CCO)CC1,0,0,0,0,0,-
COc1ccc(CNCCc2ccc3c(c2)OCO3)cc1Br,0,0,21µM,?,-,-
O=C1NCc2c1c1c3ccccc3[nH]c1c1[nH]c3ccccc3c21,-,-,2.8µM,3.2µM,-,0
CCOC(=O)C(NC(=O)CCl)(Nc1ccc(C(O)(C(=O)OCC)C(F)(F)F)cc1)C(F)(F)F (centres undefined),0,-89,?,?,0,0
OC(Cn1c2ccccc2c2ccccc21)C[n+]1cccc2ccccc21 (centres undefined),0,-68,16µM,18µM,0,0
CC(C)CCOC(=O)c1c(N)n(CC2CCCO2)c2nc3ccccc3nc12 (centres undefined),0,-65.1,20.6µM,?,0,0
Cc1cccc(N2CCN(C(=O)c3ccc(CNc4c(N5CCC(C)CC5)c(=O)c4=O)cc3)CC2)c1C,0,0,16µM,?,0,0
CCCCn1c(NC(=O)c2ccco2)c(C(=O)OCC)c2nc3ccccc3nc21,0,?,4.61µM,9.2µM,0,0
O=C(c1cc(F)ccc1F)C1CCCN(CCCc2ccccc2)C1 (centres undefined),0,0,?,?,0,0
CCCCC/C=C\C[C@@H](/C=C/C=C\C/C=C\CCCC(=O)O)OO,-,-,0[0.628 µM],0[0.628 µM],-,0
C[C@H]1OC[C@@H](C[N+](C)(C)C)O1,0,0,0,0,0,0
Cc1ccc(OCC(=O)Nc2ccc(Cl)cc2C(=O)c2ccccc2)cc1,0,0,0,0,0,0[12.3 µM]
COc1ccc(CCNC(=O)c2ccc3c(c2)N=C(C)c2cc(C)ccc2S3)cc1OC,-,-,15µM,?,-,0
SMILES,Six1-Eya2 blk,IL1B secr inh,DT40 TDP1 no CPT,DT40 TDP1 CPT,CtBP-E1A blk,TDP1 block
Nc1cc(Cl)c2nonc2c1[N+](=O)[O-],0,-102.0,0.651µM,0.731µM,0,0
O=C1NC(=S)NC(=O)C1=Cc1cccn1-c1ccc(O)cc1,?,-102.0,5.17µM,3.66µM,0,0
CCCNC(=O)N1[C@H]2CC[C@@H]1C(C(=O)OC)=C(c1cc3ccccc3o1)C2,0,0,16µM,16µM,0,-
COC(=O)C1=C(c2c(C)noc2C)C[C@@H]2CC[C@H]1N2C(=O)N1CCCCC1,0,0,0,0,0,0
CC1(C(O)(C#CCN2CCCCC2)c2ccccc2)CCCC1 (centres undefined),0,0,?,?,0,0
COc1ccc(CN2CCNCC2)cc1,0,0,?,0,-,-
Cc1cc(O)c2c(C)c(CC(=O)N3C[C@H]4C[C@@H](C3)c3cccc(=O)n3C4)c(=O)oc2c1,0,0,0,0,0,-
CCOC(=O)c1ccc(NC(=O)Nc2cc3c(cc2N2CCCCC2)n(CC)c(=O)n3CC)cc1,-,-,10µM,12µM,-,0
CC(=O)NC(Cc1ccc(N(CCCl)CCCl)cc1)C(=O)NCC(=O)NCC(=O)O (centres undefined),0,0,10µM,6.5µM,0,0
Cc1ccc(S(=O)(=O)N(C)C[C@@H]2Oc3ncc(Br)cc3C(=O)N([C@H](C)CO)C[C@H]2C)cc1,0,0,9.2µM,?,0,-
C[C@H](CO)N1C[C@H](C)[C@H](CN(C)C(=O)N[C@H](C)c2ccccc2)OCc2ccccc2-c2c(n(C)c3ccccc23)C1=O,0,0,16µM,23µM,0,-
CC(=O)CC(c1ccccc1[N+](=O)[O-])c1c(O)c2ccccc2oc1=O (centres undefined),0,0,0,0,0,0
COC(=O)CC(=O)c1ccc2c(c1)OCO2,0,0,0,?,0,0
Cc1ccc(-n2c(C)nc3ccccc3c2=O)c(C)c1,0,0,16.4µM,?,0,0
CC1NC(=O)NC(=O)C1Br (centres undefined),0,0,0,0,0,-
C[C@H](CCC(=O)O)[C@H]1CC[C@H]2[C@H]3C(CC[C@]12C)[C@@]1(C)CC[C@@H](O)C[C@H]1C[C@H]3O (some centres undefined),-,-,0,0,-,0
O=c1cccc2n1CC1CC2CN2CCCCC12 (centres undefined),-,-,0,0,-,0
O=[N+]([O-])c1cccc(NP(=O)(Oc2ccccc2)Oc2ccccc2)c1,0,0,?,?,0,-
CCC(C)N1CCN(C(=O)Cc2ccccc2)CC1 (centres undefined),0,0,0,0,0,0
c1ccc(CN2CCNCC2)cc1,-,-,0,0,-,-
c1coc(CNCCc2c[nH]c3ccccc23)c1,0,0,0,0,0,0
COc1ccc(C(=O)O[C@H]2CC[C@@]3(C)C4CCC5[C@]6(O)C[C@H](O)[C@@]7(O)C(CN8C[C@@H](C)CC[C@H]8[C@@]7(C)O)[C@]6(O)C[C@@]53O[C@@]42O)cc1OC (some centres undefined),-,-,0,0,-,0
